Each structure is given as a SMILES string. Values without a mark were called inactive. Inconclusive results are not listed. The source made the active and inactive calls. The call rests on the fitted dose curve; in most records, active means well fitted curve in the direction sought with a large enough effect; inconclusive means small, poorly fitted or top-dose-only effect, or another doubt; inactive means no such curve, though single readings can be large; an effect the other way counts as inactive or inconclusive.

The target of experiment [1] is Glutathione peroxidase 1 (Homo sapiens) (UniProt P07203). The experiment in a line: Primary qHTS Assay for Inhibitors of Recombinant Selenoprotein Glutathione Peroxidase 1 (GPX1) (AID 1845191). Further: nearly all actives have a fitted effect of over 65% in size. A digest of the protocol: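 GR-coupled assay: compounds preincubated 30 min at room temperature with GPX1, then reaction started with CHP; final 10 nM GPX1, 1 mM GSH, 0.5 mM CHP, 0.5 mM NADPH, 100 nM GR, 0.01% BSA, pH 7.5 Tris buffer. NADPH fluorescence (340/450 nm) read at 0 and 15 min.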
On the technique in general: qHTS replaces the single test concentration by a dilution series.

Experiment [2] concerns the target Phospholipid hydroperoxide glutathione peroxidase GPX4 (Homo sapiens) (UniProt P36969). The experiment in a line: Primary qHTS Assay for Inhibitors of Recombinant Selenoprotein Glutathione Peroxidase 4 (GPX4) (AID 1845192). Further: nearly all actives have a fitted effect of over 65% in size. On activity change, negative = inhibition: series mostly up to about 50 µM; on the % scale 0 is the no-effect control and ±100 the full control effect. The essentials:
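GR-coupled assay: recombinant GPX4 preincubated 30 min with compound at room temperature; final 200 nM GPX4, 1 mM GSH, 0.5 mM cumene hydroperoxide, 0.5 mM NADPH, 100 nM GR, 0.01% BSA, pH 7.5 Tris. NADPH fluorescence (340/450 nm) read at 0 and 15 min.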

For experiment [3], the target named is Luciferin 4-monooxygenase (Photinus pyralis) (UniProt P08659). The experiment in a line: Primary firefly luciferase (FLuc) qHTS assay for identification of artifact compounds. (AID 1845220). Further: nearly all actives have a fitted effect of over 60% in size.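 On activity change, negative = inhibition: series mostly up to about 54 µM; plate controls were DMSO vehicle for no effect and no enzyme for full effect.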 A digest of the protocol:
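Titrated compounds were incubated 15 min at RT, protected from light, with luciferin and ATP at 10 uM; reaction started with 10 nM FLuc, luminescence imaged at 5 min, and concentration-response fitted by Hill equation.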

Experiment [4] can be described thus: Primary fluorescence-based thiol-reactive (MSTI) qHTS assay for identification of artifact compounds. (AID 1845221). Further: nearly all actives have a fitted effect of over 65% in size. Further: potency means the concentration at half of the fitted maximal effect.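 On activity change, negative = thiol reactive: series mostly up to about 54 µM; thiol-reactive compounds lower the probe fluorescence signal.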 A digest of the protocol:
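qHTS titration of compound; 4 uM MSTI, PBS pH 7.4, 2% DMSO; 1 h RT, dark; fluorescence 525/598 nm; normalized to Acetyl-MSTI and MSTI; 4-parameter Hill fit.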

The nature of experiment [5]: Primary redox qHTS assay for identification of artifact compounds. (AID 1845223).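 Further: 0% = DMSO and 100% = reference compound.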 The essentials:
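Amplex Red (25 uM) and HRP (250 mU/mL) in HBSS, with compounds for 15 min, then 250 uM DTT for 30 min, room temperature, dark. Fluorescence 525/598 nm read; normalized to DMSO and 10 uM DA3003; Hill fit.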

Experiment [6] relates to Nanoluciferase (engineered Oplophorus gracilirostris luciferase). The experiment in a line: Primary Nanoluciferase (NLuc) qHTS assay for identification of artifact compounds. (AID 1845222).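 Further: NLuc secreted into diluted conditioned medium of S16 cells; series mostly up to about 54 µM; 0% = DMSO and -100% = no enzyme.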 A digest of the protocol: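 qHTS format, against NLuc in S16 cell-conditioned medium. Nano-Glo substrate 1:100 was added after 15 min at room temperature. Luminescence was taken after a further 5 min.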

Phospholipid hydroperoxide glutathione peroxidase GPX4 (Homo sapiens), sequence (P36969 whole entry, looked up): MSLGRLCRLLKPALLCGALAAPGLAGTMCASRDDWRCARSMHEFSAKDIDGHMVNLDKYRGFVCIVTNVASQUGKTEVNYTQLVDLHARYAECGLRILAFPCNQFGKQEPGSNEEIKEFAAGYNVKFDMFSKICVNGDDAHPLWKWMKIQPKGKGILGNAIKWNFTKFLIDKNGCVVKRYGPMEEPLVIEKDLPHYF
Glutathione peroxidase 1 (Homo sapiens), sequence (P07203 whole entry, looked up): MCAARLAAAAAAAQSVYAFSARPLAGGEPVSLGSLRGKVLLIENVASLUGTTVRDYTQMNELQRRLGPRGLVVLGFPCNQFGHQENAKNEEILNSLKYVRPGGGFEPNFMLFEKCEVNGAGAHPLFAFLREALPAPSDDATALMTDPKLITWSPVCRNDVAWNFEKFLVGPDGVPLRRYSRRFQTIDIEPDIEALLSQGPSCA

As for `C[C@H]1CC[C@@]2(OC1)O[C@H]1CC3[C@@H]4CC[C@@H]5C[C@@H](O[C@@H]6O[C@H](CO)[C@@H](O[C@@H]7O[C@@H](C)[C@H](O)[C@@H](O)[C@H]7O)[C@H](O)[C@H]6O[C@@H]6O[C@H](CO)[C@@H](O)[C@H](O)[C@H]6O)CC[C@]5(C)C4CC[C@]3(C)[C@H]1[C@@H]2C` (stereo not given in full), the Potency entry in experiment [1] and in experiment [2] was “inactive” in each case. Besides, in experiment [3], the activity change, negative = inhibition is 0.648% [at 11.6 µM]. Moreover, the activity change, negative = thiol reactive in experiment [4] was 131% [at 11.5 µM]. The redox activity (% of DA3003) in experiment [5] is -5.48% [at 11.5 µM].
Take `N#Cc1cc(CN2CCC(Nc3ncnc4sc(Cl)cc34)CC2)ccc1F`: the Potency entry in experiment [1], in experiment [2], in experiment [3], in experiment [4] and in experiment [5] was “inactive” throughout.
On to `CC(F)(F)CN1CCOc2c(nn(-c3ccccc3Cl)c2-c2ccc(Cl)cc2)C1=O`, for which the Potency result in experiment [1], in experiment [2], in experiment [3], in experiment [4] and in experiment [5] was “inactive” each time.
As for `C=C1C(=O)O[C@@H]2[C@H]1CC(=O)[C@H](C)[C@@](O)(C(=O)/C=C/C)[C@H]2OC(=O)C(C)CC` (stereo not given in full), the Potency entry in experiment [1], in experiment [2], in experiment [3], in experiment [4], in experiment [6] and in experiment [5] was “inactive” throughout.
With `C#Cc1cccc(Nc2nc3cc(C(=O)O)ccc3c3cncnc23)c1`, the Potency result in experiment [1], in experiment [2], in experiment [3], in experiment [4] and in experiment [5] was “inactive” throughout.
Consider `O=C(N[C@H]1CCN(C(=O)c2cc(C(F)(F)F)cc(C(F)(F)F)c2)[C@H](Cc2ccc(Cl)cc2)C1)c1ccnc2ccccc12`, for which the Potency result in experiment [1], in experiment [2], in experiment [3], in experiment [4] and in experiment [5] was “inactive” throughout.
As for `O=C(c1c(F)ccc(NS(=O)(=O)N2CC[C@@H](F)C2)c1F)c1c[nH]c2ncc(-c3cnc(C4CC4)nc3)cc12`, the Potency entry in experiment [1], in experiment [2], in experiment [3], in experiment [4], in experiment [6] and in experiment [5] was “inactive” throughout.
For the molecule `CCN(c1cc(-c2ccc(CN3CCOCC3)cc2)cc(C(=O)NCc2c(C)cc(C)[nH]c2=O)c1C)C1CCOCC1`, the Potency result in experiment [1], in experiment [2], in experiment [3], in experiment [4] and in experiment [5] was “inactive” each time.
`COC1CC(O[C@H]2CC[C@]3(C)C4CC[C@]5(C)C(C6=CC(=O)OC6)=CCC56OC46CC[C@@H]3C2)OC(C)C1O[C@@H]1O[C@H](CO[C@@H]2O[C@H](CO)[C@@H](O)[C@H](O)[C@H]2O)[C@@H](O)[C@H](O)[C@H]1O` (stereo not given in full): the Potency entry in experiment [1] and in experiment [2] was “inactive” in each case. The outcome in experiment [3] was “inactive [at 11.6 µM]”. Moreover, the activity change, negative = thiol reactive in experiment [4] is 101% [at 11.5 µM]. In addition, in experiment [5], the redox activity (% of DA3003) is 3.85% [at 11.5 µM].
On to `C[C@@H]1C[C@H](C)CN(CCC(=O)Nc2ccc(Br)cc2)C1`, for which the Potency result in experiment [1], in experiment [2], in experiment [3], in experiment [4] and in experiment [5] was “inactive” in each case.
For the molecule `CCOc1ccc(Cc2nc(-c3c(C)nc4ccccn34)cs2)cc1`, the Potency result in experiment [1], in experiment [2], in experiment [3], in experiment [6] and in experiment [5] was “inactive” throughout. Moreover, in experiment [4], the Potency is 1.68 µM (active).
`COc1ccc(OC)c(-c2ccc(NC(=O)c3ccncc3F)cc2)c1`: the Potency result in experiment [1], in experiment [2], in experiment [3], in experiment [4] and in experiment [5] was “inactive” each time.
As to `COc1c(F)cccc1C(=O)N1C[C@@H](C)CC[C@H]1CNc1ccc(Br)cn1`, the Potency result in experiment [1], in experiment [2], in experiment [3], in experiment [4] and in experiment [5] was “inactive” each time.
Turning to `O=S(=O)(Nc1cc(Cl)c(Oc2cnc3ccccc3c2)c(Cl)c1)c1ccc(Cl)cc1Cl`, the Potency result in experiment [1], in experiment [2], in experiment [3], in experiment [4] and in experiment [5] was “inactive” each time.
`O=C(NCCCNC(=O)c1ccc[nH]c1=O)c1cc(-c2ccccc2)on1`: the Potency result in experiment [1], in experiment [2], in experiment [3], in experiment [4] and in experiment [5] was “inactive” throughout.
Regarding `CCCCCCCCC(=O)N[C@H](CN1CCCC1)[C@H](O)c1ccc2c(c1)OCCO2`, the Potency entry in experiment [1], in experiment [2], in experiment [3], in experiment [4] and in experiment [5] was “inactive” throughout.
On to `COc1cc(C(C)=O)c(OC)c2c1OC(C)(C)C=C2`, for which the Potency entry in experiment [1], in experiment [2], in experiment [3], in experiment [4], in experiment [6] and in experiment [5] was “inactive” in each case.
Take `CCNC(=O)Nc1ccc(-c2nc3c(c(N4CCOCC4C)n2)CCN(C2COC2)C3)cc1` (stereo not given): the Potency entry in experiment [1], in experiment [2], in experiment [3], in experiment [4] and in experiment [5] was “inactive” in each case.
For `N#Cc1ccc(-c2ccc(S(=O)(=O)Nc3cccc(N)n3)cc2)cc1`, the Potency result in experiment [1], in experiment [2], in experiment [3], in experiment [4] and in experiment [5] was “inactive” throughout.
On to `C1=Cc2ccccc2C(=C2CCN(CCCCc3nn[nH]n3)CC2)c2ccccc21`, for which the Potency result in experiment [1], in experiment [2], in experiment [3], in experiment [4] and in experiment [5] was “inactive” throughout.
For `CC(C)=CCCC1(C)C2CCC1(C)C(O)C2` (stereo not given), the Potency result in experiment [1], in experiment [2], in experiment [3], in experiment [6] and in experiment [5] was “inactive” throughout. Further, in experiment [4], the Potency is 29.9 µM (active).
For the molecule `CN(C)C(=O)NC1(c2ccccc2)CCN(CCC[C@]2(c3ccc(Cl)c(Cl)c3)CCCN(C(=O)c3ccccc3)C2)CC1`, the Potency result in experiment [1], in experiment [2], in experiment [3], in experiment [4] and in experiment [5] was “inactive” each time.
`OC1(CN2CCC(COc3noc4cccc(O[C@@H]5CCOC5)c34)CC2)CCOCC1`: the Potency entry in experiment [1], in experiment [2], in experiment [3], in experiment [4] and in experiment [5] was “inactive” each time.
`C=C1CCC2C(C)(C)CCCC2(C)C1CC/C(C)=C\CO` (stereo not given): the Potency result in experiment [1], in experiment [2], in experiment [3], in experiment [4] and in experiment [5] was “inactive” each time.
For the molecule `COCCCNC(=O)c1ccc(Cn2c(=O)c3ccccc3n(Cc3ccc(C(C)C)cc3)c2=O)cc1`, the Potency result in experiment [1], in experiment [2], in experiment [3], in experiment [4] and in experiment [5] was “inactive” throughout.
As to `Cc1cnc(-c2ccccc2C(C)C)nc1NCc1ccc(-n2ccnn2)cc1`, the Potency entry in experiment [1], in experiment [2], in experiment [3], in experiment [4] and in experiment [5] was “inactive” each time.
